# Source: publication PMC11574364
# Assays:
# Experiment in all cases: protein domain microarray probed with biotinylated miRNA; Domain array: 20 mM Tris-HCl pH 7.4, 200 mM KCl, 0.2 mM EDTA, 0.05% NP40, 2 ug/ul heparin, overnight 4 C. ORF array: PBS pH 7.0 with RNase inhibitor, 100 ng RNA; high values mean tight binding
# Conditions in all cases: ssRNA
# RBM12(3) = molecular target: T1, RBM12(3) (Homo sapiens, UniProt Q9NTZ6)
# T1 sequence: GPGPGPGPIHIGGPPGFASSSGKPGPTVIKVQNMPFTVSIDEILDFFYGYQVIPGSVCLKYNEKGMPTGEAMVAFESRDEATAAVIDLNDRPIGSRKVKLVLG
# RBM41 = molecular target: T2, RBM41 (Homo sapiens, UniProt Q96IZ5)
# T2 sequence: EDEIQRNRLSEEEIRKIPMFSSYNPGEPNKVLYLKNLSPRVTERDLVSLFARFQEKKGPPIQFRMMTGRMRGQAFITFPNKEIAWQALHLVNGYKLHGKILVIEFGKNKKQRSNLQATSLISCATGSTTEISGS
# RBM15 = molecular target: T3, RBM15 (Homo sapiens, UniProt Q96T37)
# T3 sequence: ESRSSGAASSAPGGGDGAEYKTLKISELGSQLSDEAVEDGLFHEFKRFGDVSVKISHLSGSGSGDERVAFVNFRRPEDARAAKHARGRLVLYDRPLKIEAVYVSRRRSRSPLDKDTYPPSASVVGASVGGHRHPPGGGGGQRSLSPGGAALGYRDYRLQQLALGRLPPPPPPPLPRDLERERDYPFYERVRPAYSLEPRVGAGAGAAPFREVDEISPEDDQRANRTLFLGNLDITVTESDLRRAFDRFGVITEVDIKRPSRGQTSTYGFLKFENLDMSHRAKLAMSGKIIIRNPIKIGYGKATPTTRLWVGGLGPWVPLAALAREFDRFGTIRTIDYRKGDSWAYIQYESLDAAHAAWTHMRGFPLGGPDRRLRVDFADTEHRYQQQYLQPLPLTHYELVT
# ASCC1 = ASCC1 (Homo sapiens, UniProt Q8N9N2)
# ASCC1, sequence (Q8N9N2 79-168): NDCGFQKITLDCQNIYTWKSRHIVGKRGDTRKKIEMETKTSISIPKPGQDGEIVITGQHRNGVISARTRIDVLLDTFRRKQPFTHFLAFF
# TDRKH(1-2) = molecular target: T4, TDRKH(1-2) (Homo sapiens, UniProt Q9Y2W6)
# T4 sequence: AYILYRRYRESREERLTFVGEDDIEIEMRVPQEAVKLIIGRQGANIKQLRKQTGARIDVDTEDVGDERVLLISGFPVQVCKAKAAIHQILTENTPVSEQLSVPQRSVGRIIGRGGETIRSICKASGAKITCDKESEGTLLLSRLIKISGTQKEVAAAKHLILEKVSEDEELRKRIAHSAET
# RBMS1 = molecular target: T5, RBMS1 (Homo sapiens, UniProt P29558)
# T5 sequence: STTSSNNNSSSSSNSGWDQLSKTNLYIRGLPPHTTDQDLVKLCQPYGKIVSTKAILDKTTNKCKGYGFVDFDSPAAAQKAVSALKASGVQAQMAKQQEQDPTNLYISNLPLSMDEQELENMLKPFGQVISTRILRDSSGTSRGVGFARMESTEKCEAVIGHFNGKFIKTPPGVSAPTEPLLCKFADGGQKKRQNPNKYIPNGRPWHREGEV
# RBM15B = molecular target: T6, RBM15B (Homo sapiens, UniProt Q8NDT2)
# T6 sequence: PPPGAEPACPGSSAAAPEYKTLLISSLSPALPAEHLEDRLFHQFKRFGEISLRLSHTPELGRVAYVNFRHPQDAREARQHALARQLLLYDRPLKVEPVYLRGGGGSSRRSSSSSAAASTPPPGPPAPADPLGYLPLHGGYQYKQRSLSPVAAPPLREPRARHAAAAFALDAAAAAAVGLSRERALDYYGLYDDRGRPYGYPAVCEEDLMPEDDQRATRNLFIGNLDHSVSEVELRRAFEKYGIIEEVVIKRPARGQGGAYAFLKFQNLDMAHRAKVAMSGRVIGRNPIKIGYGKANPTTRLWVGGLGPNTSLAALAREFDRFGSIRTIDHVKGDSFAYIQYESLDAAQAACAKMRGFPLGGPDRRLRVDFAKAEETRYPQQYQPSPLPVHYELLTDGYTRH
# RBMY1C = RBMY1C (Homo sapiens, UniProt P0DJD4)
# RBMY1C, sequence (P0DJD4 1-110): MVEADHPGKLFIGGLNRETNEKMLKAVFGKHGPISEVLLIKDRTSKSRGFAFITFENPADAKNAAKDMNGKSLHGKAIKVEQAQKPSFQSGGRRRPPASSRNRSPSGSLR
# THOC4 = THOC4 (Homo sapiens, UniProt Q86V81)
# SF1 = molecular target: T7, SF1 (Homo sapiens, UniProt Q15637)
# T7 sequence: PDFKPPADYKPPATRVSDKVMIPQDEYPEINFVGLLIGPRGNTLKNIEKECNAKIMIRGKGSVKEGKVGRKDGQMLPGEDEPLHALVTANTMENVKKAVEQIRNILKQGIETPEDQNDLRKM
Sequence,binding signal (RBM12(3)) [fluorescence intensity],binding signal (RBM41) [fluorescence intensity],binding signal (RBM15) [fluorescence intensity],binding signal (ASCC1) [fluorescence intensity],binding signal (TDRKH(1-2)) [fluorescence intensity],binding signal (RBMS1) [fluorescence intensity],binding signal (RBM15B) [fluorescence intensity],binding signal (RBMY1C) [fluorescence intensity],binding signal (THOC4) [fluorescence intensity],binding signal (SF1) [fluorescence intensity]
AGAGGUAGUAGGUUGCAUAGUU,26.4 ± 4.72,818 ± 64.1,525 ± 1.24,24.9 ± 3.57,29.6 ± 0.502,365.1 ± 1.24,242 ± 10.9,1860 ± 11.9,49.2 ± 7.5,–
UGAGGUAGUAGGUUGUGUGGUU,44.9 ± 5.61,435 ± 24.3,501 ± 99.1,45.53 ± 0.0141,93.1 ± 19.1,341 ± 18.8,268 ± 141,1360 ± 26.2,133 ± 30,24.25 ± 0.205
UAGCUUAUCAGACUGAUGUUGA,–,–,134 ± 18.6,–,–,29.7 ± 0.537,30.7 ± 4.65,371 ± 23,–,–
CAGUGCAAUGAUGAAAGGGCAU,27.1 ± 4.43,284 ± 7.83,315.16 ± 0.212,–,40.4 ± 7.05,166 ± 3.01,128 ± 12.3,1150 ± 31.6,40.5 ± 0.424,107.4 ± 0.728
UGAGGUAGUAGGUUGUAUAGUU,–,45.9 ± 18.9,82.1 ± 15.2,–,–,78.2 ± 3.38,42.7 ± 8.55,643 ± 42.4,–,–
UGAGGUAGUAGGUUGUAUGGUU,35.9 ± 0.728,350 ± 12.9,537 ± 29.7,22.5 ± 1.64,45.7 ± 2.46,316 ± 53.1,309 ± 16.6,1200 ± 27.5,91.8 ± 21.8,24.7 ± 4.35
